The text below walks through data of PubChem BioAssay (EPA / NIEHS).

Common to all, as to details: mRNA level, 48 h; actives raise or lower the signal
Read-out in test [1]: Pro-epidermal growth factor (Homo sapiens) (UniProt P01133)
The experiment in a line: LTEA_HepaRG_EGF: Life Technologies and Expression Analysis (LTEA) Assay for Epidermal growth factor (EGF) using HepaRG (AID 2283489). A digest of the protocol: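 EGF expression changes in human HepaRG cells are scored by bidirectional fitting relative to 0.5% DMSO controls. Chemicals are tested at eight half-log concentrations up to 100 uM for 48 h in serum-free induction medium.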

Read-out in test [2]: Early growth response protein 1 (EGR1) transcription factor, EGR1 (gene 1958)
The experiment in a line: LTEA_HepaRG_EGR1: Life Technologies and Expression Analysis (LTEA) Assay for Early growth response protein 1 (EGR1) transcription factor using HepaRG (AID 2283490). A digest of the protocol:
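HepaRG, 48 h exposure, 8-pt half-log series from 100 uM, 0.5% DMSO vehicle; EGR1 transcript by TaqMan qRT-PCR (Fluidigm array), housekeeping-normalized; bidirectional fit relative to DMSO baseline.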

Read-out in test [3]: Ezrin (EZR), EZR (gene 7430)
The test can be described thus: LTEA_HepaRG_EZR: Life Technologies and Expression Analysis (LTEA) Assay for Ezrin (EZR) using HepaRG (AID 2283491). A digest of the protocol: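 Differentiated human HepaRG cells, 48 h after plating, were exposed in serum-free induction medium for 48 hours to eight half-log concentrations up to 100 uM in 0.5% DMSO. EZR mRNA was measured by TaqMan qRT-PCR, normalized to ACTB, GAPDH and POLR2A, and fitted bidirectionally against DMSO.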

Read-out in test [4]: Cytochrome P450 3A7 (Homo sapiens) (UniProt P24462)
The experiment in a line: LTEA_HepaRG_CYP3A7: Life Technologies and Expression Analysis (LTEA) Assay for CYP3A7 using HepaRG (AID 2283492). An outline of the steps:
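Cells were thawed, plated, cultured 48 h, then treated for a further 48 h with chemicals (eight-point half-log series from 100 uM, 0.5% DMSO). RNA was isolated and CYP3A7 expression quantified by qRT-PCR normalised to ACTB, GAPDH and POLR2A.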

Read-out in test [5]: CYP3A5 (gene 1577)
The test can be described thus: LTEA_HepaRG_CYP3A5: Life Technologies and Expression Analysis (LTEA) Assay for CYP3A5 using HepaRG (AID 2283493). An outline of the steps: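 Readout was CYP3A5 mRNA by qRT-PCR. HepaRG cultures were exposed for 48 h in serum-free induction medium to chemicals at up to 100 uM, and responses were fitted in both directions relative to DMSO vehicle.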

Read-out in test [6]: Fatty Acid-Binding Protein 1 (FABP1), FABP1 (gene 2168)
The experiment in a line: LTEA_HepaRG_FABP1: Life Technologies and Expression Analysis (LTEA) Assay for Fatty Acid-Binding Protein 1 (FABP1) using HepaRG (AID 2283494). A digest of the protocol:
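qRT-PCR readout of FABP1 transcript (normalized to three housekeeping genes) after 48 h chemical exposure of HepaRG cells; eight concentrations, half-log steps, max 100 uM, 0.5% DMSO vehicle; gain or loss fitted relative to DMSO baseline.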

Read-out in test [7]: Cytochrome P450 4A22 (Homo sapiens) (UniProt Q5TCH4)
The test can be described thus: LTEA_HepaRG_CYP4A22: Life Technologies and Expression Analysis (LTEA) Assay for Cytochrome P450 4A22 (CYP4A22) using HepaRG (AID 2283495). A digest of the protocol:
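Cryopreserved HepaRG cells, plated and cultured 48 h, then switched to serum-free induction medium and treated 48 h (duplicates, up to 100 uM, half-log steps, 0.5% DMSO). Expression change of CYP4A22 was fitted bidirectionally against vehicle.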

Read-out in test [8]: Glutathione S-Transferase (GSTA2), GSTA2 (gene 2939)
The experiment in a line: LTEA_HepaRG_GSTA2: Life Technologies and Expression Analysis (LTEA) Assay for Glutathione S-Transferase (GSTA2) using HepaRG (AID 2283497). A digest of the protocol: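 qRT-PCR readout of GSTA2 transcript, normalized to three housekeeping genes, fitted bidirectionally against 0.5% DMSO baseline. Differentiated HepaRG cells received compound for 48 h at 8 concentrations (top 100 uM, half-log steps).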

Read-out in test [9]: Glutamate-cysteine ligase catalytic (GCLC), GCLC (gene 2729)
The test can be described thus: LTEA_HepaRG_GCLC: Life Technologies and Expression Analysis (LTEA) Assay for Glutamate-cysteine ligase catalytic (GCLC) using HepaRG (AID 2283498). An outline of the steps: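 HepaRG, 48 h exposure, 8-pt half-log series from 100 uM, 0.5% DMSO vehicle; TaqMan qRT-PCR for GCLC mRNA, housekeeping-normalized; bidirectional curve fit vs DMSO baseline.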

Read-out in test [10]: Cytochrome P450 7A1 (Homo sapiens) (UniProt P22680)
The experiment in a line: LTEA_HepaRG_CYP7A1: Life Technologies and Expression Analysis (LTEA) Assay for Cytochrome P450 7A1 (CYP7A1) using HepaRG (AID 2283496). A digest of the protocol:
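Using 0.5% DMSO as vehicle and baseline, chemicals were tested in duplicate over an 8-point range from 100 uM on HepaRG cells for 48 h; qRT-PCR signals were normalised to ACTB, GAPDH and POLR2A.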

Calls of active or inactive are those of the source. How the source made its calls: active means hit-call score of the fitted dose curve at least 0.9, where 1 is the maximum; inactive means score below 0.9.

Chain of Cytochrome P450 3A7 (Homo sapiens) (P24462 whole entry, looked up): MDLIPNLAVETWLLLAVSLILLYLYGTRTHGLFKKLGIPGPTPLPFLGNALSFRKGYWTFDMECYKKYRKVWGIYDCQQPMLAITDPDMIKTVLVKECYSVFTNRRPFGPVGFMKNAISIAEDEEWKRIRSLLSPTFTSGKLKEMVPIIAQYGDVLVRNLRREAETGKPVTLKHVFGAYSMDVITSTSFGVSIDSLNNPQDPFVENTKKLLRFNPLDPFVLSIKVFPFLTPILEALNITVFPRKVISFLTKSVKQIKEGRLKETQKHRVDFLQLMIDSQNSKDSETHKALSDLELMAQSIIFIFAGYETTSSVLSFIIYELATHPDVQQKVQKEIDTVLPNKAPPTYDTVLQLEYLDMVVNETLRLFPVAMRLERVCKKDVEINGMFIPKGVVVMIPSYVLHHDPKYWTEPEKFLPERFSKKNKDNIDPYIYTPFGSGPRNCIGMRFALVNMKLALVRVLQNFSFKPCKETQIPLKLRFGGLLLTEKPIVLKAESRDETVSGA

Regarding `O=C(OCCOCCOC(=O)c1ccccc1)c1ccccc1`, the molecule was classed as inactive in test [1], in [2], in [3], in test [4], in test [5] and in test [6]. Further, the outcome in test [7], in test [8] and in test [9] was inactive.
A word on the AC50: it is the midpoint of the concentration-response curve, whichever way the signal moves. As for `NC(=O)N(O)[C@@H]1C=C[C@H](Oc2cccc(Oc3ccc(F)cc3)c2)C1`, the molecule was classed as inactive in test [1], in test [3], in [5] and in test [9]. The AC50 is 12.7 µM (active) in [2]; 33.7 µM (active) in test [4]; 74.2 µM (active) in test [6]; 25.6 µM (active) in test [7]; 51 µM (active) in test [8].
On to `O=c1c(-c2ccc(O)cc2)coc2cc(O)ccc12`, for which the outcome in test [1], in test [2], in test [3], in test [4], in test [5] and in test [6] was inactive. Besides, the molecule was classed as inactive in [7], in test [8] and in [9].
As to `CCCCCCCCCCCCN1CCCC1=O`, the outcome in test [1], in test [2], in [3], in test [4], in [5] and in test [6] was inactive. The molecule was classed as inactive in test [7], in test [8] and in [9].
Take `OCCC(F)(F)C(F)(F)C(F)(F)C(F)(F)C(F)(F)C(F)(F)F`: the molecule was classed as inactive in [1], in [2], in test [3], in test [4], in test [5] and in [6]. The outcome in test [7], in [8] and in test [9] was inactive.
For `NC(=O)N1C(=O)C(C(=O)c2cc(Cl)cs2)c2cc(F)c(Cl)cc21` (stereo not given), the AC50 in test [1] is 50 µM (active); in test [2], 79.3 µM (active); in [4], 24.8 µM (active); in [5] it was 13 µM (active); in test [7], 24.1 µM (active); in test [8], 19.5 µM (active). In test [9], the AC50 is 34.1 µM (active). Besides, in test [3], the molecule was classed as inactive.
Regarding `Cc1oc(-c2ccccc2)nc1CCOc1ccc(C[C@H](Nc2ccccc2C(=O)c2ccccc2)C(=O)O)cc1`, the concentration at half-maximal activity (AC50) in [1] was 24.9 µM (active); in test [2], 87.9 µM (active); in [3] it was 70 µM (active); in [4] it was 25.7 µM (active); in [5], 30.5 µM (active); in [6], 23.1 µM (active). In addition, the concentration at half-maximal activity (AC50) in [7] is 0.189 µM (active); in test [8] it was 23.4 µM (active); in test [9] it was 64 µM (active).
For `COCC(C)O` (stereo not given), the outcome in [1], in [2], in test [3], in test [4], in test [5] and in [6] was inactive. Moreover, the result in test [7], in test [8] and in test [9] was inactive.
In the case of `COC(=O)CCCCC(=O)OC`, the molecule was classed as inactive in test [1], in test [2], in test [3], in test [4], in [5] and in test [6]. Besides, the call in test [7], in test [8] and in test [9] was inactive.
Regarding `CC1=C(/C=C/C(C)=C/C=C/C(C)=C/C(=O)O)C(C)(C)CCC1`, the AC50 is 28 µM (active) in test [1]; 0.495 µM (active) in test [3]; 13.6 µM (active) in test [6]; 10.2 µM (active) in test [7]; 5.61 µM (active) in test [8]. Besides, the outcome in test [2], in test [5] and in [9] was inactive.
Regarding `CCCCCCC(=O)O`, the outcome in [1], in test [2], in test [3], in test [4], in [5] and in test [6] was inactive. Further, the molecule was called inactive in test [7], in test [8] and in [9].
For `CC[C@H](c1ccc(O)cc1)[C@@H](CC)c1ccc(O)cc1`, the call in test [1], in test [4] and in test [7] was inactive. Besides, the AC50 in test [2] was 78.7 µM (active); in [3] it was 88.4 µM (active); in [5] it was 70.3 µM (active); in test [6] it was 80.7 µM (active); in test [8], 87.3 µM (active); in test [9], 79.8 µM (active).
With `CCCOC(=O)c1ccc(O)cc1`, the call in [1], in test [2], in [3], in [5], in [6] and in [7] was inactive. Moreover, the outcome in test [8] and in [9] was inactive.
Regarding `Oc1cccc(O)c1`, the call in test [1], in [2], in test [3], in [4], in test [5] and in test [6] was inactive. Also, the outcome in test [7], in test [8] and in test [9] was inactive.
In the case of `C#C[C@]1(O)CC[C@H]2[C@@H]3CCC4=CC(=O)CC[C@@H]4[C@H]3CC[C@@]21C`, the AC50 in test [1] is 22.9 µM (active); in [10] it was 0.299 µM (active); in test [8] it was 6.05 µM (active). Also, the outcome in test [2], in test [3], in test [6], in test [7] and in test [9] was inactive.
As for `CCc1nn(C2CCCCC2)c2cc(C3(C#N)CCC(C(=O)O)CC3)ccc12` (stereo not given), the AC50 in test [1] was 50 µM (active); in test [2] it was 12.1 µM (active); in test [3], 0.313 µM (active); in test [4], 87.8 µM (active); in test [6], 88.2 µM (active); in [7] it was 56.7 µM (active). Also, the AC50 in test [8] was 77.1 µM (active); in [9], 83.6 µM (active). For the same molecule, the result in test [5] was inactive.
